Measured values: the supplement of paper PMC10849652
The full data set covers some 7,900 targets. This sample favours those with a hit. About 0.6% of all pairs of compound and target were hits. A number with no mark means an inactive call.

How the values were obtained:
Experiment in all cases: log2 fold change, soluble protein after heating vs DMSO (PISA); higher = thermal stabilisation; K562 cells, 10 uM, 30 min; active = over 0.2 and 3.5 SD of the protein, either way, in both replicates (recomputed)
[1] = compound: COC1=CC=C(C=C1)CN2C=CC3=C2C=C(C=C3)C(=O)NO
Procedure, shortened: (§1)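 K562 cells at 2×10^6 cells/mL were treated for 30 min with 10 μM compound, and aliquots were heated for 3 min over 48°C-58°C before pooling. Extraction used PBS with 0.5% NP-40 at 4°C, and soluble protein was the supernatant after 21,000xg for 90 min, measured by TMTpro 16plex LC-MS/MS with channel sums equalised. Thermal stability values, relative to control samples and from duplicates, are log2 fold changes.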

filanesib = compound: CON(C)C(=O)N1N=C(c2cc(F)ccc2F)S[C@@]1(CCCN)c1ccccc1 [filanesib]
Procedure, shortened: as §1

zotarolimus = compound: CO[C@H]1C[C@@H]2CC[C@@H](C)[C@@](O)(O2)C(=O)C(=O)N2CCCC[C@H]2C(=O)O[C@H]([C@H](C)C[C@@H]2CC[C@H](n3cnnn3)[C@H](OC)C2)CC(=O)[C@H](C)/C=C(\C)[C@@H](O)[C@@H](OC)C(=O)[C@H](C)C[C@H](C)/C=C/C=C/C=C/1C [zotarolimus]
Procedure, shortened: as §1

idasanutlin = compound: COc1cc(C(=O)O)ccc1NC(=O)[C@@H]1N[C@@H](CC(C)(C)C)[C@](C#N)(c2ccc(Cl)cc2F)[C@H]1c1cccc(Cl)c1F [idasanutlin]
Procedure, shortened: as §1

alisertib = compound: COc1cc(Nc2ncc3c(n2)-c2ccc(Cl)cc2C(c2c(F)cccc2OC)=NC3)ccc1C(=O)O [alisertib]
Procedure, shortened: as §1

[2] = compound: COc1cc2nc(-c3cc(F)ccc3O)nc(N[C@@H]3CNC[C@H]3C(C)(C)O)c2cc1OC
Procedure, shortened: as §1

gefitinib = compound: COc1cc2ncnc(Nc3ccc(F)c(Cl)c3)c2cc1OCCCN1CCOCC1 [gefitinib]
Procedure, shortened: as §1

[3] = compound: COc1cccc2cc(-c3nc([C@H]4CC[C@H](C(=O)O)CC4)n4ncnc(N)c34)[nH]c12
Procedure, shortened: as §1

lapatinib = compound: CS(=O)(=O)CCNCc1ccc(-c2ccc3ncnc(Nc4ccc(OCc5cccc(F)c5)c(Cl)c4)c3c2)o1 [lapatinib]
Procedure, shortened: as §1

pictilisib = compound: CS(=O)(=O)N1CCN(Cc2cc3nc(-c4cccc5[nH]ncc45)nc(N4CCOCC4)c3s2)CC1 [pictilisib]
Procedure, shortened: as §1

[4] = compound: CS(=O)(=O)c1ccc(-c2cnc(N)c(C(=O)Nc3ccccc3)n2)cc1
Procedure, shortened: as §1

crizotinib = compound: C[C@@H](Oc1cc(-c2cnn(C3CCNCC3)c2)cnc1N)c1c(Cl)ccc(F)c1Cl [crizotinib]
Procedure, shortened: as §1

[5] = compound: C[C@@H]1COCCN1C2=NC(=NC(=C2)C3(CC3)S(=O)(=O)C)C4=C5C=CNC5=CC=C4
Procedure, shortened: as §1

[6] = compound: C[C@H](C1=CC=C(C=C1)C(=O)NC2=C3C=CNC3=NC=C2)N
Procedure, shortened: as §1

duvelisib = compound: C[C@H](Nc1ncnc2nc[nH]c12)c1cc2cccc(Cl)c2c(=O)n1-c1ccccc1 [duvelisib]
Procedure, shortened: as §1

gandotinib = compound: Cc1cc(Nc2cc(CN3CCOCC3)c3nc(C)c(Cc4ccc(Cl)cc4F)n3n2)n[nH]1 [gandotinib]
Procedure, shortened: as §1

tozasertib = compound: Cc1cc(Nc2cc(N3CCN(C)CC3)nc(Sc3ccc(NC(=O)C4CC4)cc3)n2)n[nH]1 [tozasertib]
Procedure, shortened: as §1

[7] = compound: Cc1cc(SCc2sc(-c3ccc(C(F)(F)F)cc3)nc2C)ccc1OCC(=O)O
Procedure, shortened: as §1

doramapimod = compound: Cc1ccc(-n2nc(C(C)(C)C)cc2NC(=O)Nc2ccc(OCCN3CCOCC3)c3ccccc23)cc1 [doramapimod]
Procedure, shortened: as §1

ispinesib = compound: Cc1ccc(C(=O)N(CCCN)[C@@H](c2nc3cc(Cl)ccc3c(=O)n2Cc2ccccc2)C(C)C)cc1 [ispinesib]
Procedure, shortened: as §1

Chain of UniProt Q9NWU1 (Q9NWU1 whole entry, looked up): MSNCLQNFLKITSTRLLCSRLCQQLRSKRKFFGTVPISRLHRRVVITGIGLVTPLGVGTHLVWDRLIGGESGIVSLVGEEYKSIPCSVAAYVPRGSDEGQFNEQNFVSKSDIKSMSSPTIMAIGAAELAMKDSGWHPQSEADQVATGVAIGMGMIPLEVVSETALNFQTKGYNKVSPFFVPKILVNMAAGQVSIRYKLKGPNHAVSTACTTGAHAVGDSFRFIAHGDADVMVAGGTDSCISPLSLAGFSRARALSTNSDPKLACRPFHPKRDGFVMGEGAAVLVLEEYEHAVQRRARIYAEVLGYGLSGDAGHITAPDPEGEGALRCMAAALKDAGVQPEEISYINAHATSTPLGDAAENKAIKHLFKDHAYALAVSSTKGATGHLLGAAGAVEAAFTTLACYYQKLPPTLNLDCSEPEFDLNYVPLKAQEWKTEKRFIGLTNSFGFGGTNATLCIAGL
Chain of UniProt O60313 (O60313 whole entry, looked up): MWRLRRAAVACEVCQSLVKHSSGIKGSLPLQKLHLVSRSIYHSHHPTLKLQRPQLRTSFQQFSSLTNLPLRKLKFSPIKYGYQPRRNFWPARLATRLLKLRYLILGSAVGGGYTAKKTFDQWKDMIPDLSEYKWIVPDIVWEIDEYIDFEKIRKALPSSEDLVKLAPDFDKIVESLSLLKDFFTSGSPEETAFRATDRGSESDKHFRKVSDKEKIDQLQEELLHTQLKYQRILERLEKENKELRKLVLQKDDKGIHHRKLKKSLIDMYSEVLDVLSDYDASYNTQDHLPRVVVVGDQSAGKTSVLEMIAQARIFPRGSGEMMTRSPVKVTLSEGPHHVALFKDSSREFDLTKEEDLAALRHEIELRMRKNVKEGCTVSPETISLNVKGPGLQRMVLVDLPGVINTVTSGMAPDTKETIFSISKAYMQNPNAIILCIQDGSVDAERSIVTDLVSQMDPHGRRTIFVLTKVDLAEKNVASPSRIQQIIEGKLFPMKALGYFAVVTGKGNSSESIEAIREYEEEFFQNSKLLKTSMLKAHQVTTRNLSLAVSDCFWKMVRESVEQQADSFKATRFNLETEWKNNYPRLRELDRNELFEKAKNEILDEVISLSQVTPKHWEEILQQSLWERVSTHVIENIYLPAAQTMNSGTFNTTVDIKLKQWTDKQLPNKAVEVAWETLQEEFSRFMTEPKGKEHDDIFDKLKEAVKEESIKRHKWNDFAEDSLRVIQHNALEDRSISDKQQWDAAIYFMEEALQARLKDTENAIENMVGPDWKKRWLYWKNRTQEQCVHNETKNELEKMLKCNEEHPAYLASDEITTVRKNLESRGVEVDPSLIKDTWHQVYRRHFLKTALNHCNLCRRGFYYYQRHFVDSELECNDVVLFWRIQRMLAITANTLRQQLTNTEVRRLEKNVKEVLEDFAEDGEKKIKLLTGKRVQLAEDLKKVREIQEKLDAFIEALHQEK
Chain of UniProt Q9H1E3 (Q9H1E3 whole entry, looked up): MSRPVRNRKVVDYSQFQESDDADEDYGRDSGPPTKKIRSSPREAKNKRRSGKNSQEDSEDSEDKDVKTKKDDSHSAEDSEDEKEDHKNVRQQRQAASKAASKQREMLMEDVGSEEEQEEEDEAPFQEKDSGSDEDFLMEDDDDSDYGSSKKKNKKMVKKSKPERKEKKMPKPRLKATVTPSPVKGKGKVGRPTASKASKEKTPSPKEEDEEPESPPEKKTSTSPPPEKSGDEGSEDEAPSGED
Chain of UniProt Q5TFE4 (Q5TFE4 whole entry, looked up): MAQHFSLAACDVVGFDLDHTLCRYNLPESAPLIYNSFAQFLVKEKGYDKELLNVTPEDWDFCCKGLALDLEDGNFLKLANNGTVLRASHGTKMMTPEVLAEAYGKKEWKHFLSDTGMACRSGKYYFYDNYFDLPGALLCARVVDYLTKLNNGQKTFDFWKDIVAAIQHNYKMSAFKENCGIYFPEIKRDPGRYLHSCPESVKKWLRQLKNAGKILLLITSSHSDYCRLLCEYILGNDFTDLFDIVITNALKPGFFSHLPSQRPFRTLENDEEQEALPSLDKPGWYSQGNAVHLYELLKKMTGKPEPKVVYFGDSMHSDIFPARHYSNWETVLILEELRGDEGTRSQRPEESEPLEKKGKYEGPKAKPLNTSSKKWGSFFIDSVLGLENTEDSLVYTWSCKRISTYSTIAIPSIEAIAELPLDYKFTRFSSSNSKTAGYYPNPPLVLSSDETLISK
Chain of UniProt Q9HCE1 (Q9HCE1 whole entry, looked up): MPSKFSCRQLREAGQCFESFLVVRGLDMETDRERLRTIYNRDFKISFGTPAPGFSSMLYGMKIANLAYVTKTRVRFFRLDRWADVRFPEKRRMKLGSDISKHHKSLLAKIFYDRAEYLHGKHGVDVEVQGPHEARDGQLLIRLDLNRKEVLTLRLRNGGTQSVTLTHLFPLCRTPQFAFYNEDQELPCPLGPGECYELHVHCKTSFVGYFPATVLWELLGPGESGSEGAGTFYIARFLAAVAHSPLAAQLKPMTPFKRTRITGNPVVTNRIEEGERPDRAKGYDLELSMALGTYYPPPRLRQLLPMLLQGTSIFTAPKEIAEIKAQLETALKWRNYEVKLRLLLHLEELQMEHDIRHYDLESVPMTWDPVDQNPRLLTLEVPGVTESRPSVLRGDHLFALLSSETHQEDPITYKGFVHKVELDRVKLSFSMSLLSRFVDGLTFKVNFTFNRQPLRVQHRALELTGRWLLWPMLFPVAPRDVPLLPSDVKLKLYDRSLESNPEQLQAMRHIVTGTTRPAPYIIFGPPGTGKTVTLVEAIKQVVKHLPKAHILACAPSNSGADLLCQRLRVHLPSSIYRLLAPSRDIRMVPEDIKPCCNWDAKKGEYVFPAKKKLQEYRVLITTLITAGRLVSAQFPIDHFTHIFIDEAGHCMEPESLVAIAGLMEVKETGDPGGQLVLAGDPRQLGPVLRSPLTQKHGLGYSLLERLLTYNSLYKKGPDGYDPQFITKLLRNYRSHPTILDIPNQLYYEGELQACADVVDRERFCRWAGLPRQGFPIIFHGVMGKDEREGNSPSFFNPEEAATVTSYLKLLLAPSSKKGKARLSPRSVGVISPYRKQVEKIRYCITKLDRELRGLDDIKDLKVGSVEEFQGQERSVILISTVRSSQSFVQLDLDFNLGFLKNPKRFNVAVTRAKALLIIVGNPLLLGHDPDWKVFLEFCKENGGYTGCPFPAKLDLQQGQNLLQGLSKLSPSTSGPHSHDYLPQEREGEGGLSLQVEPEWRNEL
Chain of UniProt Q15102 (Q15102 whole entry, looked up): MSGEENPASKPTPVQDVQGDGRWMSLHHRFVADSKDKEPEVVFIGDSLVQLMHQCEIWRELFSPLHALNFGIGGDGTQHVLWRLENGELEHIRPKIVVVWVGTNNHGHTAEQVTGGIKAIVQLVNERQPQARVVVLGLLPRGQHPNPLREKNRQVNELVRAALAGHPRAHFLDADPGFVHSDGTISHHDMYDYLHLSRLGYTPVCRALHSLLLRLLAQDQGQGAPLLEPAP
Chain of UniProt Q9Y2X3 (Q9Y2X3 whole entry, looked up): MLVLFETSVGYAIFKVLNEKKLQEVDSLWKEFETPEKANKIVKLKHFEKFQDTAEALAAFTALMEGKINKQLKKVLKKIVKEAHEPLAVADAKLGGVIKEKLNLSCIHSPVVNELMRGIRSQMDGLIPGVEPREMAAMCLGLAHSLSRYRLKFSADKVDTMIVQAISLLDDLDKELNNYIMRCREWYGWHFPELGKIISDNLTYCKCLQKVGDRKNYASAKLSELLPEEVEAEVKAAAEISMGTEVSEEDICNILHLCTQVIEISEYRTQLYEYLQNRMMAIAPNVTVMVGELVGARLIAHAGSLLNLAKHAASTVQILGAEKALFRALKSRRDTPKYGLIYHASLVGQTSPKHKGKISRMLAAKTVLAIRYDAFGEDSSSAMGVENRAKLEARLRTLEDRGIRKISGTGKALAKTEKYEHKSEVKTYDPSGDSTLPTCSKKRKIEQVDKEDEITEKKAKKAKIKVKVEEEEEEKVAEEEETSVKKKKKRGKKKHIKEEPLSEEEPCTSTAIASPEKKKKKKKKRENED

| Target | log2 fold change [1] | log2 fold change (filanesib) | log2 fold change (zotarolimus) | log2 fold change (idasanutlin) | log2 fold change (alisertib) | log2 fold change [2] | log2 fold change (gefitinib) | log2 fold change [3] | log2 fold change (lapatinib) | log2 fold change (pictilisib) | log2 fold change [4] | log2 fold change (crizotinib) | log2 fold change [5] | log2 fold change [6] | log2 fold change (duvelisib) | log2 fold change (gandotinib) | log2 fold change (tozasertib) | log2 fold change [7] | log2 fold change (doramapimod) | log2 fold change (ispinesib) |
| --- | --- | --- | --- | --- | --- | --- | --- | --- | --- | --- | --- | --- | --- | --- | --- | --- | --- | --- | --- | --- |
| OXSM (UniProt Q9NWU1) | 0.033 | -0.014 | -0.005 | 0.039 | -0.131 | -0.041 | -0.001 | 0.025 | 0.007 | 0.057 | 0.016 | 0.053 | 0.036 | -0.07 | -0.024 | -0.054 | 0.011 | -0.002 | -0.055 | 0.077 |
| NOP58 (UniProt Q9Y2X3) | -0.124 | 0.528 (active) | 0.044 | 0.229 | -0.035 | -0.096 | 0.039 | -0.028 | 0.054 | 0.049 | 0.006 | 0.047 | -0.061 | 0.242 | 0.004 | 0.121 | 0.025 | -0.001 | 0.098 | 0.103 |
| MOV10 (UniProt Q9HCE1) | -0.048 | 0.155 | -0.005 | 0.071 | -0.073 | -0.021 | 0.002 | -0.1 | 0.073 | -0.048 | -0.086 | 0.032 | -0.258 | 0.254 | -0.059 | 0.239 | 0.01 | -0.023 | 0.103 | -0.093 |
| MRPS35 (UniProt P82673) | 0.018 | 0.024 | 0.051 | -0.168 | -0.04 | 0.026 | -0.054 | -0.13 | 0.022 | -0.021 | 0.004 | -0.043 | 0.016 | 0.166 | 0.016 | -0.039 | 0.032 | 0.101 | 0.005 | -0.277 (active) |
| NT5DC1 (UniProt Q5TFE4) | 0.016 | -0.067 | 0.019 | -0.122 | -0.015 | 0.04 | 0.018 | 0.02 | 0.074 | 0.097 | 0.045 | 0.071 | 0.046 | -0.052 | 0.05 | 0.019 | 0.004 | -0.038 | -0.018 | 0.037 |
| OPA1 isoform 2 (UniProt O60313) | -0.01 | -0.118 | 0.035 | -0.105 | 0.002 | -0.249 (active) | -0.002 | 0.002 | 0.024 | -0.07 | 0.056 | -0.326 (active) | 0.048 | -0.003 | 0.034 | -0.063 | -0.075 | 0.054 | -0.031 | -0.337 (active) |
| NUCKS1 (UniProt Q9H1E3) | -0.035 | 0.051 | -0.031 | -0.011 | -0.071 | 0.182 | -0.001 | 0.02 | -0.064 | -0.011 | -0.147 | 0.274 (active) | -0.133 | 0.029 | 0.005 | 0.001 | -0.064 | -0.089 | -0.03 | 0.168 |
| NEU1 (UniProt Q99519) | 0.153 | -0.107 | 0.001 | 0.015 | -0.123 | -0.05 | -0.091 | -0.073 | -0.015 | -0.113 | -0.005 | -0.365 (active) | -0.15 | 0.029 | 0.06 | -0.056 | -0.015 | -0.008 | 0.155 | -0.319 (active) |
| PAFAH1B3 (UniProt Q15102) | -0.01 | -0.024 | 0.037 | -0.033 | -0.044 | 0.03 | 0.043 | 0.057 | -0.054 | 0.079 | 0.059 | 0.041 | 0.165 | -0.039 | 0.123 | -0.062 | -0.035 | 0.031 | -0.009 | 0.014 |
